# Out of some 16,000 compounds screened, about 5,700 (36%) were called active. Another 24% or so got no clear call; they are omitted. The list shows a part of the results. Values without a mark were called inactive. Calls follow the shape of the dose curve; as a rule, active = well fitted curve in the direction sought with a large enough effect; inconclusive = small, poorly fitted or top-dose-only effect, or effect the other way; inactive = no such curve, though single readings can be large or run the other way.
# Target: Cytochrome P450 1A2 (Homo sapiens) (UniProt P05177)
# Sequence (P05177 whole entry, looked up): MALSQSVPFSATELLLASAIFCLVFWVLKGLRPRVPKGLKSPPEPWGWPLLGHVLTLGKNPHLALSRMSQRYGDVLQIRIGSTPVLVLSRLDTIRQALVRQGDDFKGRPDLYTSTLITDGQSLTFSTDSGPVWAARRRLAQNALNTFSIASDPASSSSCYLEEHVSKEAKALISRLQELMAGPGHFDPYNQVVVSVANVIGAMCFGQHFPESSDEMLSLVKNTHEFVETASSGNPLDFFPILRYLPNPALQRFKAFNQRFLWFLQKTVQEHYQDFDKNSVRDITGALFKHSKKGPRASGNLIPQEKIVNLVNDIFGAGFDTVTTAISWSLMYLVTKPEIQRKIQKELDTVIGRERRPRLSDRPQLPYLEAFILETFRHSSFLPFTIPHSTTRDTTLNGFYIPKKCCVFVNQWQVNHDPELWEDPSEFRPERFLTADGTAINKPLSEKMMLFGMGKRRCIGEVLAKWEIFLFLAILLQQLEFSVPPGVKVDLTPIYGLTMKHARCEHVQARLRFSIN
# Test: Cytochrome panel assay with activity outcomes
# Conditions: recombinant CYP, pro-luciferin dealkylation, luminescence, p450-cyp1a2; series mostly up to 57.1 µM
# Description: The P450 gene superfamily is involved in the metabolism and clearance of xenobiotics. This assay used various human CYP P450 isozymes to measure the dealkylation of various pro-luciferin substrates to luciferin. The luciferin is then measured by luminescence after the addition of a luciferase detection reagent. Pro-luciferin substrate concentration in the assay was equal to its KM for its CYP P450 isozyme. Inhibitors and some substrates limit the production of luciferin, and decrease measured luminescence.
# NCGC Assay Protocol Summary:
# 1, Reagent, 2 uL, Isozyme and Pro-Luciferin
# 2, Library compounds, 23 nl, 40 uM to 0.24 nM dilution series
# 3, Controls, 23 nl, Isozyme specific inhibitor
# 4, Reagent, 2 uL, NADPH regeneration solution
# 5, Incubation time, 60 min, Isozyme specific temperature
# 6, Reagent, 4ul, Detection reagent
# 7, Incubation time, 20 min, Isozyme specific temperature
# 8, Detection, 1 sec, ViewLux luminescent read
# The luciferase-based P450-GloTM Screening Systems were obtained from Promega (Madison, WI) for CYP 1A2 (V9770), CYP 2C9 (V9790), CYP2 C19 (V9880), CYP 2D6 (V9890), and CYP 3A4 Luciferin-PPXE (V9910) and were adapted for 1,536-well microplates and an automated protocol. The control compounds furafylline for 1A2 (F124), sulfaphenazole for CYP 2C9 (S0758), ketoconazole for CYP 2C19 (K1003), quinidine for 2D6 (Q3625), and ketoconazole for 3A4 (K1003) were purchased from Sigma Aldrich (St. Louis, MO). Recombinant P450 enzymes were obtained from baculovirus constructs expressed in insect cells (BD/Gentest).
# Medium-binding white solid Kalypsys plates used. Mixtures kept on ice. 1A2: 10 nM 1A2, 100 uM Luc-ME, 100 mM KPO4; 2C9: 10 nM 2C9, 100 uM Luc-H, 25 mM KPO4; 2C19: 5 nM 2C19, 10 uM Luc-H EGE, 50 mM KPO4; 2D6: 5 nM 2D6, 30 uM Luc-ME EGE, 100 mM KPO4; 3A4: 10 nM, 25 uM Luc-PPXE. All amounts are reflected in their final concentration, working concentration is 2x.
# NADPH regeneration solution: 1.3 mM NADP+, 3.3 mM glucose-6-phosphate, 3.3 mM MgCl2, 0.4 U/mL glucose-6-phosphate dehydrogenase for all isozymes, 200 mM KPO4 for 3A4. Mixture prepared at RT but kept on ice during automated run.
# RT incubation in auxilliary plate hotel for 1A2, 2D6, and 3A4; 37C for 2C9 and 2C19.
# Keywords: P450, CYP1A2, CYP2C19, CYP2C9, CYP2D6, CYP3A4, Luciferase, MLSMR, MLSCN, NIH Roadmap, qHTS, NCGC
# % is scaled to controls: 0 for no effect and ±100 for the full control effect.
Compound,"activity, negative = inhibition",AC50
COc1ccc(N=C2S/C(=C\c3ccc(C)s3)C(=O)N2CC(C)C)cc1,,inactive
CN(C)c1ccc(-c2nc(N(C)C)c3ccccc3n2)cc1,,0.251 µM (active)
Cc1ccc(-n2[nH]c(=O)c3cccnc32)cc1,,2.51 µM (active)
CNc1cc(CS(=O)c2ccccc2)nc(-c2ccccc2)n1 (stereo not given),,14.1 µM (active)
COc1ccc(-n2c(=O)c(C)nc3cnc(OC)nc32)cc1,,inactive
Cc1ccccc1/C=N\NC(=O)c1csnn1,,1 µM (active)
CCOC(=O)c1nc(N)sc1C(=O)OCC,,7.08 µM (active)
CCN1CCN(c2nc(-c3ccccn3)nc3ccccc23)CC1,,11.2 µM (active)
COc1ccccc1-c1cncnc1NCc1cccnc1,,6.31 µM (active)
Cc1cnn(-c2ccc3nnc(-c4ccc(Cl)cc4)n3n2)c1,,0.398 µM (active)
O=C(Cn1cnc2ccccc21)NC(c1ccccc1)c1ccccc1,,inactive
COc1ccc(NC(C)=O)cc1NC(=O)CN1CCN(CC(=O)Nc2ccccc2Cl)CC1,,inactive
COc1ccc(NC(=O)N2CC3(CCN(C(=O)c4ccc(OC)cc4)CC3)C2)cc1,,inactive
Nc1nc(Sc2ccc([N+](=O)[O-])c3nonc23)c2[nH]cnc2n1,-26.1% [at 2.29 µM],
CCCc1cc(=O)[nH]c(=S)[nH]1,,inactive
Oc1cc2c(cc1O)CN(C(=S)NCCc1ccc(Cl)cc1)CCC2,,20 µM (active)
CCN(c1ccc(NC(=O)COC(=O)c2ccc3ccccc3n2)cc1)C(C)C,,2.51 µM (active)
FC(F)(F)c1cc(C(F)(F)F)c2ccc(N/N=C/c3cccc(Cl)c3)nc2n1,,2.51 µM (active)
CC(=O)[C@@H]1[C@@H]2C(=O)N(C3CCCCC3)C(=O)[C@@H]2C2c3ccccc3C=CN21 (stereo not given in full),,15.8 µM (active)
COc1ccc(-n2c(N)c(C(=O)NCc3ccco3)sc2=S)cc1,,11.2 µM (active)
Cc1cccc(C)c1NC(=O)CS(=O)CC(=O)Nc1ccc(F)cc1F (stereo not given),,inactive
Nc1nc(N)[n+]([O-])c(N)c1NCO,-6.17% [at 11.4 µM],

Compound,"activity, negative = inhibition",AC50
CCN1C(=O)[C@@H]2[C@H]3C(=CC[C@H]2C1=O)C(=O)[C@H]1OC1[C@H]3O (stereo not given in full),-3.23% [at 11.4 µM],
CC(C)(C)NC[C@@H](O)c1ccc(O)c(CO)n1,10.1% [at 2.29 µM],
O=C(O)C1C2CCC(C2)C1C(=O)NCc1ccco1 (stereo not given),,inactive
O=C(NNC(=O)c1cc2cc3ccccc3nc2s1)c1cccc(Cl)c1,,inactive
O=C(NCCc1ccccn1)c1cc(C(=O)C2CCCCC2)c[nH]1,,14.1 µM (active)
C=CCn1c(-c2cccn(Cc3ccccc3)c2=O)n[nH]c1=S,,inactive
C1CCc2c(nc3nnnn3c2NC2CCCC2)C1,,11.2 µM (active)
O=C(c1cnccn1)N1CCC[C@@]2(CCN(c3ncccn3)C2)C1,,inactive
COc1ccccc1-c1ccc2ncnc(N(C)C)c2c1,,1.26 µM (active)
N#CCCn1c(=O)cnc2cnc(N3CCOCC3)nc21,,10 µM (active)
Cc1ccc(-n2c(C)nc3c(cnn3-c3ccc(F)cc3)c2=O)cc1C,,2.51 µM (active)
CC(C)N(CCC(=O)c1ccc2ccccc2c1)Cc1ccccc1,,3.98 µM (active)
C[N+]1(CCCC[N+]2(C)CCCCCCC2)CCCCCCC1,-10.4% [at 2.29 µM],
COc1ccc(NC(=O)N2CCCC3(CCN(S(C)(=O)=O)CC3)C2)cc1,,inactive
CC(=O)OC1COC(N2CCc3cc([N+](=O)[O-])ccc32)C(OC(C)=O)C1OC(C)=O (stereo not given),,inactive
CO[C@@H]1COC(=O)[C@H](COCc2ccccc2)NC(=O)C/C=C\[C@@H](C)[C@H](OC)COC(=O)[C@H](COCc2ccccc2)NC(=O)C/C=C\[C@H]1C,-19.7% [at 11.4 µM],
CCCCN1CCC(COC(=O)c2cc(Cl)c(N)c3c2OCCO3)CC1,,12.6 µM (active)
COc1ccccc1CNC(=O)CSc1nc2nc(C)cc(C)n2n1,,inactive
CC(C)C(O)(C(C)C)C(C)C,-8.65% [at 11.4 µM],
O=C(Nc1nnc(C2CC2)s1)c1ccc(S(=O)(=O)c2ccccc2)cc1,,inactive
CC(C)(C)C(=O)NC(Nc1cccc2cccnc12)C(Cl)(Cl)Cl (stereo not given),,20 µM (active)
O=[N+]([O-])c1cccc2cn[nH]c12,,2.51 µM (active)

Compound,"activity, negative = inhibition",AC50
CCCS(=O)(=O)N1CCCC(C(=O)NCCCOCC)C1 (stereo not given),,inactive
O=C(Nc1cccc(F)c1)N1CCC2(CC1)CCN(C(=O)c1ccco1)CC2,,inactive
O=C(O)C(Cc1cccs1)C(=O)O,-2.09% [at 2.29 µM],
N#Cc1c(-c2ccccc2)no[n+]1[O-],,0.398 µM (active)
COc1ccc(O[C@H]2C=C[C@@H](c3ccccc3)O[C@@H]2CO/N=C(\C)CCN2CCc3nc(-c4ccccc4)c(-c4ccccc4)cc3C2)cc1,-6.98% [at 11.4 µM],
NC(N)=NC(N)=Nc1ccc(S(N)(=O)=O)cc1,-9.8% [at 11.4 µM],
CCCNC(=O)OC[C@@H]1O[C@H](CCO/N=C(\C)CCC(=O)OC[C@@H]2O[C@H](c3ccccc3)C=C[C@@H]2Oc2ccc(OC)cc2)C=C[C@@H]1Oc1ccc(OC)cc1,-2.5% [at 11.4 µM],
CCCCC1CCC(c2nc(-c3ccccn3)no2)CC1 (stereo not given),,28.2 µM (active)
Cc1nc2cnc(N(C)C)nc2n(CCC#N)c1=O,,10 µM (active)
O=[N+]([O-])c1cccc2c[nH]nc12,,2.51 µM (active)
Cc1ccc(OCC(=O)NNC(=O)CCc2ccccc2)cc1,,inactive
O=C(O)CN(CCN(CC(=O)O)CC(=O)O)CCN(CC(=O)O)CC(=O)O,,inactive
NC(N)=NC(N)=Nc1cccc(Cl)c1,,inactive
O=C(CCCn1c(=S)[nH]c2cc3c(cc2c1=O)OCO3)N1CCN(c2ncccn2)CC1,,12.6 µM (active)
CC1=N[C@@](C)(COC(=O)[C@]2(C)N[C@](C)(CO)CO2)COC1=O,6.88% [at 2.29 µM],
COc1ccc([C@H]2Sc3ccccc3N(CCN(C)C)C(=O)[C@H]2OC(C)=O)cc1,,inactive
O=C(COc1ccc2ccccc2c1)Nc1ccc(Cc2ccncc2)cc1,,0.112 µM (active)
CC(=O)N1CCC2(CCCN(c3ccccc3)C2)CC1,,inactive
Cn1c(=O)c2c(nc(N3CCN(c4ccccn4)CC3)n2Cc2ccccc2Cl)n(C)c1=O,,inactive
COC(=O)COc1ccc(/C=C2/SC(=O)N(CC(=O)N3CCCC3)C2=O)cc1Br,,inactive
Cc1cc(C)c(NC(=O)C[C@H](CC(=O)O)c2cccc3ccccc23)c(C(=O)N2CCC3(CCCC3)CC2)c1,,inactive

# — PubChem BioAssay AID1851 (National Center for Advancing Translational Sciences (NCATS), 2009)
